Laboratory results reported in the supplement of paper PMC11732987, “Enantioselective OTUD7B fragment discovery through chemoproteomics screening and high-throughput optimisation” (Communications Chemistry, 2025).

Experiments:
Experiment in all cases: log2 ratio of Biotin-Ahx-Ub-VS probe labelling (fragment/DMSO); higher = less target engagement (more negative = stronger competition), active = hit call of the paper (q ≤ 0.05, log2 ratio ≤ -1)
Conditions in all cases: compound concentration: 200 uM; treatment time: 3 h
OTUD6B = biological target: T1, OTUD6B (UniProt Q8N6M0)
T1 sequence (whole entry): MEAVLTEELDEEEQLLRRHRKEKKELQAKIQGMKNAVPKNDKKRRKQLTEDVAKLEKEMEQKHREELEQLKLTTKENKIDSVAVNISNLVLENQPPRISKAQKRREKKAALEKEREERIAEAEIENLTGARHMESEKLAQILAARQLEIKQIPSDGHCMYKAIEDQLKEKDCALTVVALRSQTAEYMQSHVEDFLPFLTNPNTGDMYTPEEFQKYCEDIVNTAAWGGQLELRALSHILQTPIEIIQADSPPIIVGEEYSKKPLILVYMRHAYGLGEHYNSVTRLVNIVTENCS
Method in brief: (§1)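 In triplicate, 495 µg of HEK293T lysate per sample was incubated with fragment at 200 µM or vehicle for 3 h. Biotin-Ahx-Ub-VS was then added to 0.5 µM final for 1 h, and labelled DUBs were captured with NeutrAvidin, digested with LysC and trypsin, and measured by diaPASEF LC-MS/MS. Data are average log2 fragment/vehicle ratios by unpaired t-test from global-median-normalised Spectronaut label-free quantities, restricted to proteins with ≥2 unique peptides.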

OTUD7B = biological target: T2, OTUD7B (UniProt Q6GQQ9)
T2 sequence (whole entry): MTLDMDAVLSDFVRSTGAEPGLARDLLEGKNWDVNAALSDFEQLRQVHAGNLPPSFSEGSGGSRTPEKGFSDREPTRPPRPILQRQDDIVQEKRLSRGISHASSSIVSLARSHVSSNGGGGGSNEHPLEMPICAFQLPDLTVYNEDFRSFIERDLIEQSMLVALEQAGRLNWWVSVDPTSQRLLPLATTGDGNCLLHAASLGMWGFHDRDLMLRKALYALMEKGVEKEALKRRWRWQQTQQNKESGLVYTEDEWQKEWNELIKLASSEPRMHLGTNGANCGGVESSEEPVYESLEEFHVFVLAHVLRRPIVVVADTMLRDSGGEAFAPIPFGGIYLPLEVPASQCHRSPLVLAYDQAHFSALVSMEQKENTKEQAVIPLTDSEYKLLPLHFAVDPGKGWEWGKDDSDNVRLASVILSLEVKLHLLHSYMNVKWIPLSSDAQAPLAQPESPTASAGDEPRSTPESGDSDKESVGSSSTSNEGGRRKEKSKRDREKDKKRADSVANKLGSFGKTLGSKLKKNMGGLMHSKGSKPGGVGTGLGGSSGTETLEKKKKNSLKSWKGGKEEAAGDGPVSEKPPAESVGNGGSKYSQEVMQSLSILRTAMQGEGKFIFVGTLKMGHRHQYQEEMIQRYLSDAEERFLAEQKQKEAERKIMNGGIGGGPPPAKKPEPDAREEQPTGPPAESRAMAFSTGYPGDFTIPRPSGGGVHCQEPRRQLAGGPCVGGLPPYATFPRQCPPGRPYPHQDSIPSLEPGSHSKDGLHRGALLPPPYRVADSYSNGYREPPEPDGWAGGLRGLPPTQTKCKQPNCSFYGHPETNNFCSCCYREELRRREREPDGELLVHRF
Method in brief: as §1

PRPF8 = PRPF8 (UniProt Q6P2Q9)
Method in brief: as §1

PSMD7 = biological target: T3, PSMD7 (UniProt P51665)
T3 sequence (whole entry): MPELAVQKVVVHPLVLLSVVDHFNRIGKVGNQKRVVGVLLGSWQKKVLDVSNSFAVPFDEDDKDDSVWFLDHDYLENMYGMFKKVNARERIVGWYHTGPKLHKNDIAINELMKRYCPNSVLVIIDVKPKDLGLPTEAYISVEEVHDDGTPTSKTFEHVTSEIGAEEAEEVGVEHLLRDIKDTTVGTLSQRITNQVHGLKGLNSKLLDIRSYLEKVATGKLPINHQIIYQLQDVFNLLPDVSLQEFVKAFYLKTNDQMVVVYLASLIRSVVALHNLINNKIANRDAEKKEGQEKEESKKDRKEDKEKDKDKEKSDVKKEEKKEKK
Method in brief: as §1

UCHL1 = UCHL1 (UniProt P09936)
Chain of UCHL1 (P09936 whole entry, looked up): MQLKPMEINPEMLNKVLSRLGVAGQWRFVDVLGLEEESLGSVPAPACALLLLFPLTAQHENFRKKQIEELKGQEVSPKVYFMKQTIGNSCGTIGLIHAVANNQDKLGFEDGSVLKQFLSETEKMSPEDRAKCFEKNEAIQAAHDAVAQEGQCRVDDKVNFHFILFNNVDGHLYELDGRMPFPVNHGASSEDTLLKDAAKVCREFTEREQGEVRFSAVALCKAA
Method in brief: as §1

UCHL3 = biological target: T4, UCHL3 (UniProt P15374)
T4 sequence (whole entry): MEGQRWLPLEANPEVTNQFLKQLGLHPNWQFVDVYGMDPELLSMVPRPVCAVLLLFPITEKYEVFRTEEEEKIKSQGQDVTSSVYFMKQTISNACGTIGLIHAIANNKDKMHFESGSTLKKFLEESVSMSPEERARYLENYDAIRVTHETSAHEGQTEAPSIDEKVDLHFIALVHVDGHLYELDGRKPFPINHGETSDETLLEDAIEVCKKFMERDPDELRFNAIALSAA
Method in brief: as §1

UCHL5 = biological target: T5, UCHL5 (UniProt Q9Y5K5)
T5 sequence (whole entry): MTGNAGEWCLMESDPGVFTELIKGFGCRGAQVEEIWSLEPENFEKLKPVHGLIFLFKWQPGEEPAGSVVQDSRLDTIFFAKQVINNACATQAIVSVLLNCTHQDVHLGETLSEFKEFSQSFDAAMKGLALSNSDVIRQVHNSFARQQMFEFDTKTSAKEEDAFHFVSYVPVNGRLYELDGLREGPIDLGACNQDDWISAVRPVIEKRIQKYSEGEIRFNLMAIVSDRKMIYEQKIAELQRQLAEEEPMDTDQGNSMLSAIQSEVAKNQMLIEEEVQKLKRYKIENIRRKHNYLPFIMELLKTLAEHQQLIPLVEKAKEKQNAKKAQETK
Method in brief: as §1

USP10 = USP10 (UniProt Q14694)
Chain of USP10 (Q14694 whole entry): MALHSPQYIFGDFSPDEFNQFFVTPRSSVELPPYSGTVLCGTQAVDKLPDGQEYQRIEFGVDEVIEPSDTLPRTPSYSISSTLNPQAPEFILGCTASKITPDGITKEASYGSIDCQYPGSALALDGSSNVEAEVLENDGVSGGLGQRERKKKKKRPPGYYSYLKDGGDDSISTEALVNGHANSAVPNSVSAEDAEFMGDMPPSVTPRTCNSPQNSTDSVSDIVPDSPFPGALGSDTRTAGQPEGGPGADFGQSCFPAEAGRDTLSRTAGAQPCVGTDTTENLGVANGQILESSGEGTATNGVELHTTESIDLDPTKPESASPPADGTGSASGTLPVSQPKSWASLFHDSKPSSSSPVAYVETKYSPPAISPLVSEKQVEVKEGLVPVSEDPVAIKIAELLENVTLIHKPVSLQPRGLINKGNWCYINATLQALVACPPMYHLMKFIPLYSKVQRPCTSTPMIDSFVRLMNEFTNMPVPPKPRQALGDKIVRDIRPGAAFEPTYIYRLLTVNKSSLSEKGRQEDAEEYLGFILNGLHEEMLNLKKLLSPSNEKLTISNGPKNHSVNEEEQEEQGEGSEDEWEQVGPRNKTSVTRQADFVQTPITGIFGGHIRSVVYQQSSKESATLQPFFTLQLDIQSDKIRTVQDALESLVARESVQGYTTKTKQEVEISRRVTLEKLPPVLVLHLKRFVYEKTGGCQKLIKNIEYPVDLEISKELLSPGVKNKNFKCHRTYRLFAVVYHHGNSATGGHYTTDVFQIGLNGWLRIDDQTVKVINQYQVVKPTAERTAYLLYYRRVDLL
Method in brief: as §1

USP15 = biological target: T6, USP15 (UniProt Q9Y4E8)
T6 sequence (whole entry): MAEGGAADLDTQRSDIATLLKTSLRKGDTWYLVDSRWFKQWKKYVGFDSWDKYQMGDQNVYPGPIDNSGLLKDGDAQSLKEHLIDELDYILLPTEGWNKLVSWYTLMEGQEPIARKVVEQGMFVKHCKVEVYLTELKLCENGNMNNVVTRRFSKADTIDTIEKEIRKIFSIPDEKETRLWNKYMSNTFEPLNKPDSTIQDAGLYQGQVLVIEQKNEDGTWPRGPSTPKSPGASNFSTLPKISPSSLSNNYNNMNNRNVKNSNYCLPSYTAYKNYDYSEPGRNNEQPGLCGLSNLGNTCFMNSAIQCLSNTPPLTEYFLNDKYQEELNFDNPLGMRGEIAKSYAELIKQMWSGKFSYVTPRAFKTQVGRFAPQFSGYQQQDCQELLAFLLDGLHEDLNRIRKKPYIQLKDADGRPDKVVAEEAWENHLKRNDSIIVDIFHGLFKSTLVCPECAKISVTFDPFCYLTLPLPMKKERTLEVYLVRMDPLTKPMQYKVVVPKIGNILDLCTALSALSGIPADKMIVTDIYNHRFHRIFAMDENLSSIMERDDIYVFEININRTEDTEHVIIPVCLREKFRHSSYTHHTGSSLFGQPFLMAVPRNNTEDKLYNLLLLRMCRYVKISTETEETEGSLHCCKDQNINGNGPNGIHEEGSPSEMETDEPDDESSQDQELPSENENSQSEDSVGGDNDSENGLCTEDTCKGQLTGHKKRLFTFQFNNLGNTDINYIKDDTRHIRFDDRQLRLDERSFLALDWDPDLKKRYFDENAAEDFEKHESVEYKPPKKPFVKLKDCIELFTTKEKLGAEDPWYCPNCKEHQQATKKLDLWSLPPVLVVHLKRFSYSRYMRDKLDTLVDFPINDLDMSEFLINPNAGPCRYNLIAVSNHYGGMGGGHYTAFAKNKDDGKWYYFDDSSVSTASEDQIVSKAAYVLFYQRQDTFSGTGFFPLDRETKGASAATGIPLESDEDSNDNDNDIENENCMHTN
Method in brief: as §1

USP16 = USP16 (UniProt Q9Y5T5)
Chain of USP16 (Q9Y5T5 whole entry, looked up): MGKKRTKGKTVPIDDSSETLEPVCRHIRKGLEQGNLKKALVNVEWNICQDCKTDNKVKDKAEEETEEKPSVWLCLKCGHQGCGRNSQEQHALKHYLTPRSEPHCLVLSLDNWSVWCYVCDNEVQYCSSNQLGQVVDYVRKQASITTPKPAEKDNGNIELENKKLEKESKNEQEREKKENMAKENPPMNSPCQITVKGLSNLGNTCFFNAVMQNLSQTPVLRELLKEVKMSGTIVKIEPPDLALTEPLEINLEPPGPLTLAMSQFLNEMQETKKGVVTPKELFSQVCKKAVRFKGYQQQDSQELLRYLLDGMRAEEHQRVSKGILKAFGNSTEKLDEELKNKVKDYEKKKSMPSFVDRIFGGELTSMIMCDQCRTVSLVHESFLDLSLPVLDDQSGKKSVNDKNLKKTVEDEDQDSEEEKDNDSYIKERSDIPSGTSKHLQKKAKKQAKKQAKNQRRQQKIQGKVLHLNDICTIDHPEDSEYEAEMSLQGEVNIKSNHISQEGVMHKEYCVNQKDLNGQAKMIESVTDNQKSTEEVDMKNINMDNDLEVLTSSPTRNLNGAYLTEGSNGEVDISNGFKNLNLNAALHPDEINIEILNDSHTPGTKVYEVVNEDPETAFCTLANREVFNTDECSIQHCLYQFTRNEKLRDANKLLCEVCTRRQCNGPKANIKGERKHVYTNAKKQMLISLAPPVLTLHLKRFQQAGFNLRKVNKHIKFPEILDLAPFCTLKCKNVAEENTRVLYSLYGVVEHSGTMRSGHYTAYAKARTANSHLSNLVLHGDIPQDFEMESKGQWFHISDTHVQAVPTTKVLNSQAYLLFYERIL
Method in brief: as §1

Measured: log2 ratio of Biotin-Ahx-Ub-VS probe labelling

CCN(Cc1ccc(C#N)cc1F)C(=O)CCl
inactive: OTUD6B -0.409 | OTUD7B -0.641 | PRPF8 0.0668 | PSMD7 -0.234 | UCHL3 0.0414 | UCHL5 -0.5 | USP10 -0.11 | USP15 -0.275 | USP16 0.17
active: UCHL1 -1.35
